According to PubChem BioAssay:
Where “and” joins values, the source holds several entries; their conditions need not be identical. Identical values can stand only once. Calls of active or inactive are those of the source.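 Rule for the calls, unless noted: active = compounds whose cell count with miR-34 switched on is under 0.7 times the count with it off; inactive = the rest.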

Assays:
[1] = circadian clock period modulators, cell-based, LOPAC library, luminescence reporter (AID 2774; call rule not given here;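 note: values are relative to mean of DMSO wells on each plate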); conditions: circadian reporter cells, at 7 µM, actives lie on both sides
[2] = system: Hepatitis C virus NS3 helicase; assay: HCV NS3 helicase inhibitors, primary screen, biochemical, fluorescence polarization, LOPAC1280 library (AID 687035; in the data active = inhibition above about 37%); conditions: Purified HCV NS3 helicase, Cy5-dT15 ssDNA binding fluorescence polarization; stronger effect = higher value; concentration not given here
[3] = Cy5 fluorescence quenching or enhancement artefacts, artefact control for HCV NS3 helicase inhibitor project, biochemical, LOPAC1280 (AID 687037; call rule not given here); conditions: Cy5-DNA-NS3h complex fluorescence interference counterscreen
[4] = differential killing of epithelial or mesenchymal cells, primary screen, imaging, PC-3E GFP, TEM4-18 mCherry, co-culture (AID 1345086;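 active = compounds killing one labelled cell type while sparing the other, by normalised counts and ratio limits, not self-fluorescent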;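 for all read-outs here: cells exposed to compound for 72 h before imaging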;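 for red/green cell ratio (normalised): normalised mesenchymal count divided by normalised epithelial count so high means epithelial killing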); conditions: imaging cell counts, at 1 µM; for red/green cell ratio (normalised): actives lie on both sides, counts scaled to control wells, 1 = unselective
[5] = sensitizers of A549 cells to miR-34 induction, primary screen, imaging, A549 dox-inducible miR-34, nuclei and caspase counts (AID 1347080); conditions: A549 miR-34 inducible, Hoechst nuclei count, 48 h
[6] = phospholipid biosynthesis inhibitors in animal cells, primary screen, cell-based, LOPAC library, screen 4 (AID 1347384; call rule not given here); conditions: phospholipid biosynthesis inhibition screen, at 10 µM
[7] = biological target: Mitogen-activated protein kinase 7 (Homo sapiens) (UniProt Q13164); assay: ERK5 transactivation activators in reporter cells, primary screen, cell-based, HTS (AID 1508626;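 active = luciferase signal above three times the same-plate solvent-only control wells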;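 note: luciferase driven by Gal4-ERK5 fusion binding five Gal4 sites before minimal TATA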); conditions: HeLa Gal4-ERK5 transactivation, 18 h, at 5 µM, stronger effect = higher value
[8] = viability rescue of complex I mutant cybrids, primary screen, cell-based, galactose medium, ATP luminescence (AID 1645843;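 active = z-score of at least 1.8 in each of two replicates, scored against plate mean and spread of sample wells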;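 note: positive z means more ATP and so rescue of galactose-driven cybrid death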); conditions: complex I mutant cybrid cells, 72 h, stronger effect = higher value
[9] = liver-stage malaria parasite growth inhibition, primary screen, cell-based, HepG2, luciferase luminescence, HepG2 viability (AID 624349; in the data active = parasite load remaining mostly below about 12%, no sharp cut-off; inactive = mostly above about 10%;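 note: 100% = mean of DMSO negative control wells on the same plate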); conditions: P. berghei liver stage in HepG2, luciferase luminescence, concentration not given here; parasite load remaining: stronger effect = lower value; viability: measured here: HepG2 viability without parasites
[10] = survival rescue of mitochondrial mutant cells in low glucose, primary screen, MELAS cybrids, Rieske KO mouse fibroblasts, CellTiter-Glo (AID 1508586;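 active = mean z-score across replicates of 1.96 or higher in either the MELAS or the Rieske mutant cell line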;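 note: z relative to plate mean and SD of compound and empty wells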)
[11] = biological target: NAD(+) hydrolase SARM1 (Homo sapiens) (UniProt Q6SZW1); assay: SARM1 TIR NADase inhibitors, cell lysate, NAD-Glo luminescence (AID 1508614;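 active = compound whose remaining NAD level is above about 45 nM, limit read from the data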;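 note: higher remaining NAD means stronger inhibition of SARM1 NADase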); conditions: SAM-TIR HEK293T lysate NADase, at 1 µM, stronger effect = higher value
[12] = hESC survival regulators, cell-based (AID 493140; call rule not given here;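 note: cells exposed to compounds for four days before counting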); conditions: human embryonic stem cell survival screen; stronger effect = higher value
[13] = measured here: epithelial PC-3E GFP cell survival
[14] = measured here: mesenchymal TEM4-18 mCherry cell survival
[15] = stronger effect = lower value, cell number ratio, induced over uninduced
[16] = measured here: relative caspase fold change +Dox/-Dox
[17] = measured here: total cells with miR-34 induction, stronger effect = lower value
[18] = measured here: total cells without miR-34 induction
[19] = MELAS cybrid survival, CellTiter-Glo 48 h, stronger effect = higher value
[20] = Rieske KO mouse fibroblast survival, CellTiter-Glo 72 h

Sequence of NAD(+) hydrolase SARM1 (Homo sapiens) (Q6SZW1 whole entry, looked up): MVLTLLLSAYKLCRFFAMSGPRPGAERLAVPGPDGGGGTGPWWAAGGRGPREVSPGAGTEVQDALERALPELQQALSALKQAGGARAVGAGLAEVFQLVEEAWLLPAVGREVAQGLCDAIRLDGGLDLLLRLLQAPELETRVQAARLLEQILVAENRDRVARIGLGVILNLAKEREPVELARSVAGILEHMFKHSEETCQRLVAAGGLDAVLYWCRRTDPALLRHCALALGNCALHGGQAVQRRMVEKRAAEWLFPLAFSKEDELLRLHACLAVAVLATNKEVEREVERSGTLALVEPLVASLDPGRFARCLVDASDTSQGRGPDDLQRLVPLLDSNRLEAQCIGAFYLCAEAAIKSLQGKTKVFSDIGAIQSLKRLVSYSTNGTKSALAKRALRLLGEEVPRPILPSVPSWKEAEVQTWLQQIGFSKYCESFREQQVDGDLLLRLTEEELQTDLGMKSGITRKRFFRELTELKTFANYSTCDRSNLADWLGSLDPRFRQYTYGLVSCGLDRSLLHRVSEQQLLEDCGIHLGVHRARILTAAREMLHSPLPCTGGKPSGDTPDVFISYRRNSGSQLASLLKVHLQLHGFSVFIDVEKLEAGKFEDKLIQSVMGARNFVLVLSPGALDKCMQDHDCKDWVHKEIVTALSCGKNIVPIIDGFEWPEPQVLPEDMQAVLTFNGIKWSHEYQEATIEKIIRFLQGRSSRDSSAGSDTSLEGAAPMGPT
Sequence of Mitogen-activated protein kinase 7 (Homo sapiens) (Q13164 whole entry, looked up, the tested form may be a part): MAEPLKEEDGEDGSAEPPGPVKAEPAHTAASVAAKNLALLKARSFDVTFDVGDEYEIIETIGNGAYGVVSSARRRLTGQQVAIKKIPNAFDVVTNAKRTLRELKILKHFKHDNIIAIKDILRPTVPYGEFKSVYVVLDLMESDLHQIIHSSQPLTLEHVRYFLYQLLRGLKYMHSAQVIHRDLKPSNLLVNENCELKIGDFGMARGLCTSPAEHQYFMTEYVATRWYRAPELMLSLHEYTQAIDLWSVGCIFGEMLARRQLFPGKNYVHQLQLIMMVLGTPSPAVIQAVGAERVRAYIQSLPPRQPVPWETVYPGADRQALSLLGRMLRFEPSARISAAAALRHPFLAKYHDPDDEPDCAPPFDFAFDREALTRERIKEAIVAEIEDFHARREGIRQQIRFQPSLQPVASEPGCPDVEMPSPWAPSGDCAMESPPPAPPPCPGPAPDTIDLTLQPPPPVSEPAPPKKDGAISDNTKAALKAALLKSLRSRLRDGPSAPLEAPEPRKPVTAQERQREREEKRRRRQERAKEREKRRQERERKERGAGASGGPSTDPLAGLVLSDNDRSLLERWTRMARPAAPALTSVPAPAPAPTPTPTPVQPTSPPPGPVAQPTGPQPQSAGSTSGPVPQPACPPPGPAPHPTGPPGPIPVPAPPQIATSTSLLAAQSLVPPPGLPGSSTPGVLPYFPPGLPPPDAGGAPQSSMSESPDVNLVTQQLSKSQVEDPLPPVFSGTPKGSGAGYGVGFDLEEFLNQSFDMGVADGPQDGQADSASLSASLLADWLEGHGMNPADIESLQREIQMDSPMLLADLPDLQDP

| SMILES | period change [1] | inhibition [2] | fluorescence ratio (interference) [3] | red/green cell ratio (normalised) [4] | normalised cell number [4, 13] | normalised cell number [4, 14] | fold change [5, 15] | fold change [5, 16] | cell count [5, 17] | cell count [5, 18] | outcome [6] | luciferase signal [7] | z-score [8] | parasite load remaining [9] | viability [9] | z-score [10, 19] | z-score [10, 20] | remaining NAD [11] | survival [12] |
| --- | --- | --- | --- | --- | --- | --- | --- | --- | --- | --- | --- | --- | --- | --- | --- | --- | --- | --- | --- |
| O=C(O)c1ccccc1Nc1ccccc1 | -0.04 h (inactive) | 0% (inactive) | 0.9 (inactive) | 0.96 (inactive) | 1.09 | 1.05 | 1.06 (inactive) and 0.981 (inactive) | 2.67 and 0.812 | 10300 and 5440 | 9720 and 5550 | inactive | 24 AU (inactive) | 2.06 (active) |  |  |  |  |  |  |
| COc1cc([C@@H]2c3cc4c(cc3[C@H](O)C3COC(=O)[C@@H]32)OCO4)cc(OC)c1OC (some centres undefined) | 0.2 h (inactive) | -3% (inactive) | 1 (inactive) | 1.07 (inactive) | 0.17 | 0.18 | 0.98 (inactive) | 1.04 | 1670 | 1710 | inactive |  | -0.545 (inactive) |  |  |  |  |  |  |
| COC1CC2CCC(C)C(O)(O2)C(=O)C(=O)N2CCCCC2C(=O)OC(C(C)CC2CCC(O)C(OC)C2)CC(=O)C(C)/C=C(\C)C(O)C(OC)C(=O)C(C)CC(C)/C=C/C=C/C=C/1C (centres undefined) |  |  |  | 1.36 (inactive) | 0.36 | 0.49 | 0.865 (inactive) | 3.67 | 7720 | 8920 |  |  |  | 60.9% (inactive) | 98.1% |  |  |  |  |
| NCCCNCCCCNCCCN | -0.16 h (inactive) | -1% (inactive) | 1 (inactive) | 1.05 (inactive) | 0.96 | 1 | 0.928 (inactive) | 0.993 | 10300 | 11100 | inactive |  | -0.2 (inactive) |  |  |  |  |  |  |
| CC[C@H]1OC(=O)[C@H](C)[C@@H](O[C@H]2C[C@@](C)(OC)[C@@H](O)[C@H](C)O2)[C@H](C)[C@@H](O[C@@H]2O[C@H](C)C[C@H](N(C)C)[C@H]2O)[C@](C)(O)C[C@@H](C)[C@@H]2N[C@@H](COCCOC)O[C@H]([C@H]2C)[C@]1(C)O |  |  |  | 0.74 (inactive) | 1.25 | 0.93 | 0.867 (inactive) and 0.854 (inactive) | 0.963 and 2.6 | 8760 and 11500 | 10100 and 13500 |  | 44 AU (inactive) |  | 193% (inactive) and 158% (inactive) and 59.8% (inactive) | 113% and 86.5% and 194% | -1.14 (inactive) | -0.393 | 10 nM (inactive) |  |
| COc1cccc2c1C(=O)c1c(O)c3c(c(O)c1C2=O)C[C@@](O)(C(=O)CO)C[C@@H]3OC1C[C@H](N)[C@H](O)[C@H](C)O1 (some centres undefined) |  |  |  | 2.27 (inactive) | 0.17 | 0.39 | 0.907 (inactive) | 1.04 | 1130 | 1250 |  |  |  | 18.8% (inactive) | 53.1% |  |  |  |  |
| CC(C)CC(N)=O |  |  |  | 0.8 (inactive) | 1.07 | 0.86 | 0.906 (inactive) and 0.908 (inactive) | 0.955 and 0.851 | 8450 and 8440 | 9330 and 9300 |  |  |  |  |  | -0.0903 (inactive) | -0.199 | 10 nM (inactive) |  |
| Cc1cc(-n2c(=O)[nH]c(=O)n(C)c2=O)ccc1Oc1ccc(SC(F)(F)F)cc1 |  |  |  | 0.98 (inactive) | 1.07 | 1.05 | 0.875 (inactive) and 0.912 (inactive) | 1.01 and 1.07 | 7860 and 10300 | 8980 and 11300 |  | 136 AU (inactive) | 0.65 (inactive) | 24.3% (inactive) | 72% | -0.0992 (inactive) and -0.247 (inactive) and 0.135 (inactive) | -0.203 and -0.144 and -0.234 | 10 nM (inactive) |  |
| CC(=O)C1C(=O)C=C(C)OC1=O (centres undefined) |  |  |  | 1.08 (inactive) | 0.99 | 1.07 | 0.96 (inactive) | 0.723 | 9120 | 9500 |  |  |  |  |  |  |  | 10 nM (inactive) |  |
| CC(C)N1CCN(c2ccc(OC[C@H]3CO[C@](Cn4cncn4)(c4ccc(Cl)cc4Cl)O3)cc2)CC1 |  |  |  | 0.77 (inactive) | 1.12 | 0.87 | 0.864 (inactive) | 1.54 | 9020 | 10400 |  |  |  | 37.3% (inactive) | 97.4% | -0.379 (inactive) | 0.124 | 10 nM (inactive) |  |
| CC(O)(CC(=O)O)CC(=O)O |  |  |  | 1.15 (inactive) | 0.86 | 0.99 | 0.913 (inactive) | 1.16 | 8220 | 9000 |  |  |  |  |  |  |  | 10 nM (inactive) |  |
| CC(=O)Oc1cccc(C)c1 |  |  |  | 1.03 (inactive) | 0.86 | 0.89 | 0.912 (inactive) | 1.13 | 8300 | 9090 |  |  |  |  |  |  |  | 10 nM (inactive) |  |
| Cc1c(O)c(=O)n(-c2ccccc2)n1C |  |  |  | 0.78 (inactive) | 1.09 | 0.85 | 0.946 (inactive) | 1.41 | 8310 | 8790 |  |  |  | 37.6% (inactive) and 51.4% (inactive) | 95.8% and 94.4% | 0.46 (inactive) | -0.0513 |  | 23.9 (inactive) |
| NC(N)=NCC1COC2(CCCCC2)O1 (centres undefined) |  |  |  | 1.08 (inactive) | 1.11 | 1.2 | 0.907 (inactive) | 1.21 | 9550 | 10500 |  |  |  | 70.3% (inactive) | 91.8% | 0.764 (inactive) | 0.202 | 10 nM (inactive) | 5.58 (inactive) |
| CCCCCCCCCCCCCCCC(=O)OCC(O)[C@H]1OC(=O)C(O)=C1O (some centres undefined) |  |  |  | 1.11 (inactive) | 1.1 | 1.22 | 1.02 (inactive) and 0.87 (inactive) | 0.52 and 0.622 | 7640 and 11300 | 7530 and 13000 |  |  |  | 30.5% (inactive) | 230% | -0.179 (inactive) | -0.164 |  |  |
